Assay outcomes as filed in PubChem.
GDH-TPI counter = GDH-TPI coupled enzyme inhibition counter-screen. GDH-TPI coupled enzyme counterscreen, NADH absorbance. inhibition, % at 4.8 µM. 360,000 tested, 1.2% active. AID 588335; in the data active means inhibition above about 30%;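 further: 0% = DMSO wells and 100% = wells lacking the enzyme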
BoNT-F LC inh = blocks Botulinum neurotoxin F light chain protease; Multiplex microsphere protease cleavage assay, flow cytometry; inhibition, % at 10 µM; 360,000 tested, 0.22% active; in the data active means inhibition above about 35%, passing the limit was not always enough; inconclusive means no clear call, values can overlap the other calls; further: plate controls were buffer without enzyme for full effect and enzyme alone for no effect
Mtb FBA inh = inhibits M. tuberculosis FBA enzyme; purified M. tuberculosis FBA, fluorescence read-out; inhibition, % at 1 µM; 360,000 tested, 2.3% active; AID 588726; P9WQA3; in the data active means inhibition above about 27%;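 further: 0% = vehicle and 100% = reference inhibitor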
Autofluor counter = counter-screen for toxin protease inhibitors: compound fluorescence. compound autofluorescence counterscreen, microsphere flow cytometry; hits give high values. AID 624483. fluorescence intensity (no concentration beside the values). 360,000 tested, 3.1% active; in the data active means fluorescence intensity above about 16000; inconclusive means no clear call, values can overlap the other calls
BoNT-A LC inh2 = inhibitors of Botulinum neurotoxin A light chain protease. 360,000 tested, 0.17% active. AID 588499. inhibition, % at 10 µM. multiplex microsphere protease substrate cleavage, flow cytometry; further: plate controls were buffer without enzyme for full effect and enzyme alone for no effect
Anthrax LF inh2 = blocks Bacillus anthracis lethal factor protease. multiplex microsphere protease cleavage assay, LF. inhibition, % at 10 µM. 360,000 tested, 0.12% active; further: plate controls were buffer without enzyme for full effect and enzyme alone for no effect
An asterisk follows results filed as active; ? = inconclusive; / = no result shown. Compounds with a hit are over-represented: about 6.7% of the library has one in this group of screens. Unless noted, no stated cut-off is given here; in the data, active means inhibition above about 30%; inconclusive means no clear call, values can overlap the other calls; inactive means below that.

SMILES	GDH-TPI counter	BoNT-F LC inh	Mtb FBA inh	Autofluor counter	BoNT-A LC inh2	Anthrax LF inh2
CCN(CC(=O)Nc1ccccc1C(F)(F)F)C(=O)c1ccc(N2CCCC2=O)cc1	6.0	/	-0.7	/	/	/
C=CCNc1nnc(SC2CC(=O)N(c3ccc(OC)cc3)C2=O)s1 (stereo not drawn)	4.6	-3.7	-0.3	17184*	-2.6	-5.8
O=C1OCCN1C(=O)[C@H]1[C@H](c2ccc(F)cc2)C(c2ccc(F)cc2)=NN1c1ccc(Br)cc1	15.9	7.2	9.5	3949	0.9	-3.9
Cc1ccc(/C=C/C(=O)N2CCN(c3cccc(C(F)(F)F)c3)CC2)cc1	-0.4	-1.4	-4.8	2390	-0.3	-2.4
Nc1ccc(C(=O)N/N=C/c2cn(Cc3ccc(F)cc3)c3ccccc23)cc1	32.8*	-2.8	1.9	4268	0.0	-0.3
COc1ccc(-n2c(CCc3ccccc3)nnc2SCC(=O)c2ccccc2)cc1	6.2	9.5	2.1	2037	-0.1	-2.5
C=CCn1c(O)c(C(CC)=NCc2ccco2)c(=O)[nH]c1=O	3.4	?	-0.6	3841	?	-3.0
CCOC(=O)c1c(-c2ccccc2)cn2ccccc12	10.6	1.2	168.2*	2818	-0.6	-2.4
O=S(=O)(c1cccc(-c2nnc(-c3ccc(Br)cc3)o2)c1)N1CCCCCC1	-14.7	6.1	-0.8	20866*	2.8	-2.0
Cn1c(=O)c2nc3ccccc3nc2n(C)c1=O	-3.8	0.5	11.3	4402	0.4	-3.2
COc1ccc(NC(=O)c2ccco2)c(OC)c1	2.6	4.6	0.3	2846	0.1	2.4
CCCCNC(=S)NNC(=O)c1sccc1C	10.6	-1.0	-0.7	16469*	-0.1	-1.6
Cc1onc(-c2ccccc2Cl)c1C(=O)N1CC(C)CC(C)C1 (stereo not drawn)	-4.5	-2.4	-0.1	6250	-0.7	-1.8
Cc1nn(C)c(C)c1/C=C/C(=O)c1ccccc1	23.5	-8.0	-1.2	24377*	-6.3	-4.2
CCOc1ccc(NC2OC(C)C(O)C(O)C2O)c([N+](=O)[O-])c1 (stereo not drawn)	6.7	-4.6	112.4*	4210	0.5	-7.3
CC1(C)CC(NC(=S)NC2CC2)CC(C)(C)N1	-1.3	-4.1	4.4	3374	0.2	0.0
COc1ccc(NCc2nnc(SCC(=O)c3ccc(C)cc3)o2)cc1	2.5	5.4	-7.8	4313	-0.5	-3.6
COc1ccc(N=C2C(=O)Nc3ccccc32)cc1	5.6	0.9	3.1	22766*	-0.2	-2.5
COc1cccc(C(=O)CN(C(=O)c2ccc(Cl)c(Cl)c2)N2C(=O)C3CCCCC3C2=O)c1 (stereo not drawn)	12.1	-3.1	-1.4	17192*	-1.9	-2.7
COc1ccc(CCNC(=O)Cn2nc([N+](=O)[O-])c(Br)c2C)cc1OC	10.5	-22.6	-1.3	6054	-5.1	-17.5
CN1CCN(S(=O)(=O)c2ccc(N(C)Cc3ccc(OC(F)F)cc3)c([N+](=O)[O-])c2)CC1	2.1	7.2	-1.8	?	2.3	-0.9
CCSc1nnc(-c2ccncc2)o1	7.8	-8.8	3.8	6545	-1.4	3.8
O=C(CSc1nnc(-c2ccccc2)n1CC1CCCO1)N1CCCC1 (stereo not drawn)	8.0	-1.2	4.9	3369	-0.1	3.5
COc1cc2c(cc1OC)[C@@H]1Cc3cc4c(cc3[C@H](C2)N1C)OCO4	-0.9	-14.5	-1.4	3910	0.2	2.9
CCOc1cc(-c2c(C#N)c(N)nc3c2CCc2ccccc2-3)ccc1O	7.0	-5.1	6.0	2163	0.1	-0.7
SMILES	GDH-TPI counter	BoNT-F LC inh	Mtb FBA inh	Autofluor counter	BoNT-A LC inh2	Anthrax LF inh2
Cc1onc(-c2ccccc2Cl)c1C(=O)N1C=CC(C(F)(F)Cl)=NCC1	7.8	0.7	0.9	22372*	0.8	-0.5
COCCn1c(SCC(=O)N2CCCCC2)nc2cccnc21	3.5	-7.8	3.6	5112	-0.5	2.6
Cc1ccc(OCC(=O)N2CCN(C(=O)c3ccco3)CC2)cc1	-4.0	-5.6	1.9	3896	-0.8	-3.9
O=C(N/N=C/c1ccc(N2CCOCC2)s1)c1ccc(O)cc1	33.9*	-6.6	1.0	3717	0.4	-2.9
CCn1c(SC(C)C)nnc1-c1c[nH]c2ccccc12	4.8	-4.2	-1.1	6560	-0.8	-9.3
CCOc1ccccc1C(=O)N(CN1CCCC1=O)c1cccc(Cl)c1	11.2	1.4	0.1	21571*	?	-5.1
C=CCNC(=O)c1cn(CC)c2cc(N3CCN(C(=O)c4ccco4)CC3)c(F)cc2c1=O	20.5	-6.9	97.0*	4933	-1.9	1.5
COc1ccc(S(=O)(=O)N2CCOCC2)cc1C(=O)N1CCCCCC1	-1.7	9.9	1.5	4159	0.5	-7.4
CCOc1ccccc1Nc1ncnc2ccccc12	6.9	3.3	188.7*	3237	-0.4	-3.5
O=C(NCc1ccco1)c1ccc(=O)oc1	49.7*	13.6	-0.7	2263	0.2	-1.6
O=C(NNC(=O)C1[C@H]2CCCC[C@@H]12)c1ccc(=O)oc1 (stereo partly drawn)	39.3*	?	14.3	3279	-4.6	8.1
CCN(CC)S(=O)(=O)c1ccc2c(c1)nc(SCn1nnc3ccccc3c1=O)n2CC	-12.6	-1.3	2.2	23084*	-0.8	0.2
CCCCC(=O)Nc1c(-c2ccc(OC)c(OC)c2)c(=O)c2ccccc2n1C	6.9	20.7	0.0	2890	2.0	-10.2
CCOC(=O)c1c(-c2ccccc2)oc2ccc(OCC(=O)O)cc12	-1.3	-6.8	161.2*	4838	-0.5	-2.9
COCC(C)N1CCC(n2nccc2NC(=O)CCOc2ccccc2)CC1 (stereo not drawn)	-1.7	-7.4	-0.7	5165	1.5	-3.2
COc1cc(C(c2c(C)[nH][nH]c2=O)c2c(C)[nH][nH]c2=O)ccc1OS(=O)(=O)c1ccccc1	7.6	-5.3	1.9	16308*	-1.0	-4.0
COc1ccc(N2CCN(C(=O)COCc3cc(-c4ccc5c(c4)OCO5)on3)CC2)cc1	5.1	-6.5	-0.3	4643	-0.6	-4.6
CSc1ccccc1NC(=O)CN(c1cccc(C)c1)S(C)(=O)=O	-2.5	-6.0	0.0	23782*	-3.5	0.7
CC1CCC(NC(=S)NCCN(C)C)CC1 (stereo not drawn)	-4.8	3.1	0.2	4421	-0.6	-12.8
COc1ccc(NC2CCCN(C(=O)c3ccc4nccnc4c3)C2)cc1OC (stereo not drawn)	12.6	-1.1	-1.2	5733	-0.2	-2.4
Cc1cnc(NC(=O)C2CCCO2)s1 (stereo not drawn)	8.9	-2.2	0.7	16597*	?	-2.0
CCOc1ccc(NC(=O)c2ccc(F)c(S(=O)(=O)N3CCN(c4ccccn4)CC3)c2)cc1	10.6	0.8	1.6	16376*	?	-2.2
COCC(=O)Nc1c(C(=O)Nc2ccccc2OC)oc2ccccc12	12.3	-5.0	-0.4	23967*	-1.2	-1.8
Cc1cc(C)nc(NS(=O)(=O)c2ccc(N)cc2)n1	-0.5	-8.3	-3.0	5634	-0.7	-6.5
CCN1CCN(C(c2cccs2)C(C)NC(=O)c2cccc(OC)c2)CC1 (stereo not drawn)	-1.9	-10.9	-1.6	5537	-0.7	-9.4
COc1ccc(NS(=O)(=O)c2cccc(C(=O)NCC(c3ccc(F)cc3)N3CCOCC3)c2)cc1 (stereo not drawn)	4.1	3.0	2.7	5602	-0.5	-2.2
